# Assay results: PubChem BioAssay (NCI)
# Compounds without any hit were thinned out: in the full panel of roughly 83,000, 20% have a hit.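 The test compound was applied at a single concentration to cells in 96-well plates for 48 hours, and percent growth was recorded.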 Values without a mark were called inactive. Active and inactive are the calls of the source. The calls were made as follows: active = growth percent below 10; inactive = the rest.
# Tested on: MDA-MB-468 breast
# Test: NCI-60 one-dose screen, 48 h (100 = growth as untreated, 0 = no growth, -100 = all killed)
# Conditions: 10 µM unless noted
row,Structure (SMILES),growth
1,CCC(=O)NC(O)C(Cl)(Cl)C(C)Cl (stereo not given),92.5%
2,CCNCC(=O)Nc1ccc(C(=O)OCC)cc1,111%
3,CCOc1cc(\C=N/N=C(N)/C(N)=N\N=C/c2ccc(O)c(OCC)c2)ccc1O,111%
4,CCn1c(=O)c(C(=O)NCCCO)c(O)c2ccccc21,112%
5,Nc1nc(-c2cccc([N+](=O)[O-])c2)c(N=Nc2ccc([N+](=O)[O-])cc2Cl)s1,-10.7% (active)
6,N#C/C(=C\c1ccc(-c2ccc(Cl)cc2)o1)C(=O)Nc1ncc(Cc2ccc(Br)cc2)s1,25.7%
7,COc1ccc2c(c1)c(CC(=O)O)c(C)n2C(=O)c1ccc(Cl)cc1,96.4%
8,O=C(/C=C/c1ccc(Oc2ccc(Br)cc2)cc1)c1ccc(Br)cc1,98.3%
9,CC1=C(C)C(=O)C(Nc2ccccc2)=C(Cl)C1=O,-76% (active)
10,CCOC(=O)c1c(Nc2ccccc2)nn2c(-c3cccs3)ccnc12,73.3%
11,COc1cc(CCN=Cc2ccccc2O)c([N+](=O)[O-])cc1OC,113%
12,O=c1c2ccccc2nc(COc2ccccc2)n1NS(=O)(=O)c1ccc(Cl)cc1,40.4%
13,COc1ccc(C(=O)NNc2nc(Cl)nc(N3CCN(C(c4ccccc4)c4ccccc4)CC3)n2)cc1,-31.9% (active)
14,CCCCO[C@@H]1C=C2[C@H]3CC(C)(C)C(=O)C[C@]3(C(=O)O[C@@H]3O[C@H](CO[C@@H]4O[C@H](CO)[C@@H](OC5OC(C)C(O)C(O)C5O)[C@H](O)[C@H]4O)[C@@H](O)[C@H](O)[C@H]3O)CC[C@@]2(C)[C@]2(C)CC[C@H]3C(C)(C)C(=O)CC[C@]3(C)[C@@H]12 (stereo not given in full),101%
15,CCOC(=O)c1nc(Nc2ccc(NC(=O)Nc3ccc(F)cc3)cc2)c2ccccc2n1,80.3%
16,CNC(=O)c1c(NC(=O)c2ccc(C(C)C)cc2)sc2c1CCC(=O)C2,-28.4% (active)
17,C[C@@H]1CN(c2cnc(C(=O)Nc3cc(F)cc4cccnc34)cn2)C[C@H](C)N1,3.8% (active)
18,CN[C@@H](CCCNC(N)=NC/C=C(/C)CCC=C(C)C)C(=O)N(C)[C@@H](CCCNC(N)=NCC=C(C)C)C(=O)N[C@H](C)[C@H](OS(=O)(=O)O)c1ccc(OS(=O)(=O)O)c(COS(=O)(=O)O)c1,97.3%

row,Structure (SMILES),growth
1,Clc1ccc(C2CC(c3cccc(Nc4ccncc4)c3)=NN2c2ccccc2)cc1 (stereo not given),61.6%
2,CCOc1ccc2c(c1)CC[C@@H]1[C@@H]2CC[C@]2(C)[C@@H](O)[C@@H](O)C[C@@H]12,87.5%
3,N#Cc1cccc(CN2CCC3=C(C2)C(=O)N(Cc2ccc(Cl)cc2)C2=NCCCN23)c1,-16.1% (active)
4,O=C1/C(=C2\SC(=S)N(C3CC3)C2=O)SC(=S)N1C1CC1,88.7%
5,c1ccc(CSc2ncccc2-c2nnc(SCCN3CCOCC3)o2)cc1,98.3%
6,COc1ccc(/C=C2\CN(Cc3cn(CCCNc4ccnc5cc(Cl)ccc45)nn3)C/C(=C\c3ccc(OC)c(OC)c3)C2=O)cc1OC,-11.1% (active)
7,O=c1oc2c(C(F)(F)F)cccc2cc1-c1csc(Nc2ccc(OCCF)cc2)n1,5.55% (active)
8,COc1cccc2c1O/C(=C\c1c([N+](=O)[O-])ncn1C)C2=O,101%
9,CCOC(=O)/C=C\C(=O)NC(N)=O,88.6%
10,Cc1ccc(S(=O)(=O)NCCCNc2nc(Nc3ccc(N4CCN(C)CC4)cc3)nc3ccsc23)cc1,12.3%
11,CCOC(=O)c1ccc(N=Cc2sc(=O)[nH]c2O)cc1,98.6%
12,CCN(CC)c1ccc(C(O)C2=CC(=O)c3ccccc3C2=O)cc1 (stereo not given),-53% (active)
13,CC(C)(C)c1nn(-c2ccccc2)c2c1COCN2Cc1ccc(Cl)cc1,89%
14,O=c1cc(C(F)(F)F)[nH]c(=S)[nH]1,110%
15,O=C1N(c2ccccc2)C(=S)N[C@]12[C@H](c1ccccc1)C1CCCN1[C@]21C(=O)NC2C=CC(Cl)=C[C@H]21 (stereo not given in full),99.7%
16,COc1ccc(C2CC(c3cccc(OCCCCOc4cccc(C5=NN(C(C)=O)C(c6ccc(OC)cc6)C5)c4)c3)=NN2C(C)=O)cc1 (stereo not given),23.7%
17,O=C(NCCN1CCOCC1)c1cncnc1Nc1ccc2c(ccn2Cc2ccccn2)c1,98%
